We go through eight molecules from PubChem BioAssay (Tox21).

Test [1] can be described thus: qHTS assay to identify small molecule agonists of the vitamin D receptor (VDR) signaling pathway - cell viability counter screen (AID 743224). Also: series mostly up to about 63 µM; nearly all actives have a fitted effect of over 50% in size. A digest of the protocol:
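VDR-bla cells were preincubated 4 h at 37C/5% CO2, then exposed to compounds for 16 h. After the 2 h room-temperature bla FRET read, CellTiter-Glo was added to the same wells and luminescence read after 30 min.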

Test [2] can be described thus: qHTS assay to identify small molecule antagonists of the vitamin D receptor (VDR) signaling pathway - cell viability counter screen (AID 743225). Also: nearly all actives have a fitted effect of over 50% in size. A digest of the protocol: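 Compounds were pinned onto VDR-bla HEK 293T cells together with 1-alpha,25-dihydroxyvitamin D3 at 3 nM final. After 16 h at 37C and 5% CO2 plus the reporter readout, cell viability was measured by CellTiter-Glo luminescence (30 min, room temperature).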
Background: In qHTS, concentration-response curves come from the screen itself.

Test [3] is described as follows: qHTS assay to identify small molecule agonists of the NFkB signaling pathway (AID 1159509; active = well fitted curve in the direction sought with a large enough effect in the signal ratio in the repeat runs, not every such curve was filed as active; the % refers to the signal ratio; also: series mostly up to about 61 µM). A digest of the protocol: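 NFkB-bla ME-180 cells with a beta-lactamase reporter under an NF-kB response element were plated overnight, treated with compounds in DMSO for 5 hr at 37 C, then loaded with FRET substrate for 1.5 hr at room temperature.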
The nature of test [4]: qHTS assay to identify small molecule agonists of the NFkB signaling pathway - cell viability counter screen (AID 1159515; calls by dose curve; also: series mostly up to about 61 µM; nearly all actives have a fitted effect of over 55% in size). A digest of the protocol:
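NFkB-bla ME-180 cells, 2,000/well, were plated overnight at 37 C, 5% CO2, then exposed to compounds in DMSO for 5 hr. After the bla FRET read, CellTiter-Glo was added to the same wells; luminescence was read after 30 min at room temperature.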

Test [5] can be described thus: qHTS assay to identify small molecule agonists of the endoplasmic reticulum stress response signaling pathway (AID 1159516; active = well fitted activation curve with a large enough effect in the signal ratio in the repeat runs, not every such curve was filed as active; the % refers to the signal ratio). Put shortly:
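CellSensor ESRE-bla HeLa cells, carrying a beta-lactamase reporter driven by the ER stress response element, were plated overnight and exposed to compounds for 5 hr at 37 C. Reporter activity was read as FRET substrate fluorescence after 2 hr at room temperature.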

Test [6] can be described thus: qHTS assay to identify small molecule agonists of the endoplasmic reticulum stress response signaling pathway - cell viability counter screen (AID 1159517; calls by dose curve; also: series mostly up to about 61 µM; nearly all actives have a fitted effect of over 50% in size). Put shortly:
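Luminescence readout: CellTiter-Glo, 30 min RT, same wells as the ESRE-bla reporter read. HeLa ESRE-bla, 1,500 cells/well, o/n 37 C; cpd 5 hr 37 C/5% CO2.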

Test [7] is described as follows: qHTS assay to identify small molecule antagonists of the retinoid-related orphan receptor gamma (ROR-gamma) signaling pathway - cell viability counter screen (AID 1159520). Also: nearly all actives have a fitted effect of over 50% in size. Put shortly:
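Tet-on ROR gamma CHO cells (1,000/well) were plated 4 hr, given compounds in DMSO for 2 hr at 37 C, then induced with 1 uM final doxycycline for 16 hr. Viability was read as ATP by CellTiter-Glo luminescence after 30 min.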

The target in test [8] is Nuclear receptor ROR-gamma (Homo sapiens) (UniProt P51449). In words: qHTS assay to identify small molecule antagonists of the retinoid-related orphan receptor gamma (ROR-gamma) signaling pathway (AID 1159521; also: nearly all actives have a fitted effect of over 50% in size; also: potency is read from the fitted curve at half-maximal effect). Put shortly: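 Test compounds were applied to Tet-on RORγ CHO cells 2 h ahead of doxycycline hyclate (1 uM final). Luciferase reporter activity was quantified by luminescence after 16 h at 37 C and 5% CO2.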

Test [9] can be described thus: qHTS assay to identify small molecule agonists of the AP-1 signaling pathway - cell viability counter screen (AID 1159525; calls by dose curve; also: nearly all actives have a fitted effect of over 55% in size). A digest of the protocol: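 ME-180 AP-1-bla, 2500 cells/well, Opti-MEM + 0.5% dialyzed FBS; overnight 37 °C; cpd 15-pt titration, 5 h 37 °C; CellTiter-Glo 30 min RT; luminescence read; normalised to TOAB and DMSO controls.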
A short description of test [10]: qHTS assay to identify small molecule agonists of the AP-1 signaling pathway (AID 1159526; calls by dose curve).
For test [11], the target named is Retinoic acid receptor RXR-alpha (Homo sapiens) (UniProt P19793). The experiment in a line: qHTS assay to identify small molecule agonists of the RXR signaling pathway (AID 1159527; calls by dose curve; also: nearly all actives have a fitted effect of over 35% in size). Put shortly:
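Using 9-cis retinoic acid as the reference agonist, chemicals were tested in HEK 293T cells […] for 16 hr; substrate loading lasted 2 hr at room temperature.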

Test [12] is described as follows: qHTS assay to identify small molecule agonists of the RXR signaling pathway - cell viability counter screen (AID 1159529). Put shortly:
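Compounds dissolved in DMSO were pinned onto HEK 293T cells carrying a beta-lactamase reporter under RXR-alpha control and incubated 16 hr. Cytotoxicity was then quantified by CellTiter-Glo luminescence.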

Test [13] is described as follows: qHTS assay to identify small molecule antagonists of the retinoid acid receptor (RAR) signaling pathway - cell viability counter screen (AID 1159551). Also: nearly all actives have a fitted effect of over 35% in size. Put shortly: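 C3RL4 cells were seeded overnight at 37 C, then treated with compounds plus 1 uM (final) retinol for 6 h at 37 C. Viability was read as ATP by CellTiter-Glo luminescence after 30 min at room temperature.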

The nature of test [14]: qHTS assay to identify small molecule antagonists of the retinoic acid receptor (RAR) signaling pathway (AID 1159552; also: nearly all actives have a fitted effect of over 50% in size; also: potency is read from the fitted curve at half-maximal effect). Put shortly: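 Test chemicals and DMSO controls were pin-transferred onto C3RL4 cells a day after seeding; retinol (1 uM final) followed at once. Luminescent reporter output was quantified after 6 hr of co-incubation and 30 min with detection reagent.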

The nature of test [15]: qHTS assay to identify small molecule agonists of the retinoic acid receptor (RAR) signaling pathway (AID 1159553). A digest of the protocol:
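C3RL4 cells carrying a RARE luciferase reporter were plated overnight at 37 C, then exposed to compounds in DMSO for 6 hr at 37 C and 5% CO2. Luminescence was read 30 min after luciferase reagent addition at room temperature.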

A short description of test [16]: qHTS assay to identify small molecule antagonists of the estrogen related receptor (ERR) signaling pathway - cell viability counter screen (AID 1224818).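 Also: series mostly up to about 46 µM; viability measured after 17.5 h of compound exposure.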 A digest of the protocol: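 ERR reporter cells plated 6 h at 37 C/5% CO2, then compounds in DMSO pin-transferred and incubated 17.5 h at 37 C. Viability read as CellTiter-Fluor fluorescence after 30 min at 37 C.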

A short description of test [17]: qHTS assay to identify small molecule antagonists of the estrogen related receptor signaling pathway with the pleiotropic PPARgamma coactivator (PGC) cell viability counter screen (AID 1224822; also: series mostly up to about 46 µM). Put shortly: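 PGC/ERR cells were seeded at 2,000 cells/well, rested 6 h at 37 C/5% CO2, then given compounds in DMSO by pin tool and incubated 17.5 h at 37 C. Viability came from CellTiter-Fluor fluorescence after 30 min.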

Values joined by “and” are separate entries in the source; they are usually repeats but may differ in a detail not shown here. Equal values may be shown once. Inconclusive results are not listed. Some structures have more than one record in an assay (separate samples or runs), and their calls can disagree. Active and inactive are the calls of the source. Unless noted, calls follow the shape of the dose curve; as a rule, active = well fitted curve in the direction sought with a large enough effect in the repeat runs; inconclusive = weak or mixed curves; inactive = no such curve, though single readings can be large; an effect the other way counts as inactive or inconclusive.

Chain of Retinoic acid receptor RXR-alpha (Homo sapiens) (P19793 whole entry, looked up): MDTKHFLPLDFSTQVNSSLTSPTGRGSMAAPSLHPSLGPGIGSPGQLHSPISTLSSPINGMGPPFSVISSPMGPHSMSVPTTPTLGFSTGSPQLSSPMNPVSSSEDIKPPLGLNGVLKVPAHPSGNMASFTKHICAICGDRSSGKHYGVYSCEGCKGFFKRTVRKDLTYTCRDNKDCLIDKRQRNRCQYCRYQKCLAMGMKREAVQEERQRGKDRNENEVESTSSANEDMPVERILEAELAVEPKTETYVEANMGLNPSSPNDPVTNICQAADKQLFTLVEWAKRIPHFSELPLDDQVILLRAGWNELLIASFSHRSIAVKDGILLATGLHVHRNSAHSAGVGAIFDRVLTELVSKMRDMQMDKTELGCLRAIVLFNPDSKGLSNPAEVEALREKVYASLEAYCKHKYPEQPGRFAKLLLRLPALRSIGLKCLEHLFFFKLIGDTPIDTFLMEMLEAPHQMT

With `C=C(C)C(N)=O`, the Potency result in test [1], in [6], in test [8], in test [10], in test [11] and in test [12] was “inactive” throughout. For the same molecule, the Potency entry in test [14] and in [15] was “inactive” each time. The molecule was classed as inactive in test [2], in test [3], in test [4], in test [5], in [7] and in test [9]. The molecule was classed as inactive in test [13].

Turning to `CCCCCCCC(=O)OCC(O)CO` (configuration not stated), the Potency result in test [1], in test [6], in test [8], in [10], in test [11] and in [12] was “inactive” in each case. Moreover, the Potency entry in test [14] and in test [15] was “inactive” throughout. Besides, the outcome in test [2], in test [3], in [4], in test [5], in test [7] and in test [9] was inactive. Also, in test [13], the molecule was called inactive.

Regarding `CC(=O)Oc1ccccc1C(=O)O`, the Potency result in [1], in test [6], in [8], in test [10], in test [11] and in [12] was “inactive” in each case. In addition, the Potency result in test [14] and in [15] was “inactive” throughout. The outcome in test [2], in test [3], in test [4], in [5], in [7] and in test [9] was inactive. The result in test [13], in test [16] and in test [17] was inactive.

For `CO[C@H]1C=CO[C@@]2(C)Oc3c(C)c(O)c4c(O)c(c(/C=N/N5CCN(C)CC5)c(O)c4c3C2=O)NC(=O)/C(C)=C\C=C[C@H](C)[C@H](O)[C@@H](C)[C@@H](O)[C@@H](C)[C@H](OC(C)=O)[C@@H]1C`, the Potency entry in [1], in test [6], in [8], in [10], in test [11] and in test [12] was “inactive” throughout. Moreover, the Potency result in test [14] and in [15] was “inactive” throughout. Moreover, the molecule was classed as inactive in [2], in test [3], in [4], in [5], in test [7] and in [9]. In addition, the result in test [13] was inactive.

`CCCCCCCCCCCCCC(=O)OC(C)C`: the Potency result in [1], in [6], in test [8], in test [10], in test [11] and in [12] was “inactive” in each case. For the same molecule, the Potency result in test [14] and in test [15] was “inactive” in each case. Besides, the molecule was classed as inactive in test [2], in test [3], in test [4], in test [5], in test [7] and in test [9]. The molecule was called inactive in [13].

Regarding `COC1=CC(=O)C[C@@H](C)[C@]12Oc1c(Cl)c(OC)cc(OC)c1C2=O`, the Potency entry in test [1], in test [6], in test [10], in [11], in [12] and in test [15] was “inactive” each time. Further, the molecule was classed as inactive in test [2], in test [3], in test [4], in [5], in [7] and in [9]. Further, the molecule was called inactive in [13]. The Potency in test [8] is 8.56 µM (active) and 19.3 µM (active) and inactive; in [14], 9.6 µM (active).

Take `CCCCOCCOCCSC#N`: the Potency entry in test [1], in test [6], in test [8], in [10], in test [11] and in test [12] was “inactive” each time. For the same molecule, the Potency result in [14] and in test [15] was “inactive” in each case. The molecule was classed as inactive in test [2], in test [3], in test [4], in [5], in [7] and in [9]. Besides, in test [13], the result was inactive.

`CCc1cc(C(N)=S)ccn1`: the Potency entry in test [1], in test [6], in test [8], in test [10], in [11] and in test [12] was “inactive” in each case. For the same molecule, the Potency result in [14] and in [15] was “inactive” in each case. The outcome in [2], in test [3], in test [4], in test [5], in test [7] and in test [9] was inactive. Besides, in test [13], the call was inactive.
